Assay outcomes (PubChem BioAssay)
RE007 growth inh = less growth of the S. pombe RE007 Vpr strain | S. pombe RE007 Vpr strain, BacTiter-Glo ATP luminescence, 24 h | Potency, µM (highest dose often 92.2 µM), for inactives: top-dose activity change, negative = less growth, usual class: inhibitors | hit rate 0.21% among 360,000; active = well fitted falling curve with a large enough effect; inconclusive = small, poorly fitted or top-dose-only effect; inactive = no such curve, though single readings can be large or run the other way; note: % is set by controls: 0 for no effect and ±100 for the full control effect; nearly all actives have a fitted effect of over 50% in size
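Fission yeast strain RE007, carrying one chromosomally integrated HIV-1 vpr copy, was seeded at OD 0.01 in PMG+AL medium with 23 nL pinned compound. After 24 h at 30 °C and 99% humidity, viability was read by BacTiter-Glo luminescence.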
AmpC detergent = AmpC beta-lactamase inhibition with detergent present | P00811 | AmpC hydrolysis of nitrocefin, absorbance 480 nm, 0.01% Triton | Potency, µM (doses to about 114 µM), for inactives: top-dose activity change, negative = inhibition, actives largely listed as inhibitors | hit rate 0.041% among 370,000 | AID 485294;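 note: 0% = no-compound wells and -100% = no-enzyme wells; nearly all actives have a fitted effect of over 25% in size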
Target sequence (P00811 whole entry, looked up): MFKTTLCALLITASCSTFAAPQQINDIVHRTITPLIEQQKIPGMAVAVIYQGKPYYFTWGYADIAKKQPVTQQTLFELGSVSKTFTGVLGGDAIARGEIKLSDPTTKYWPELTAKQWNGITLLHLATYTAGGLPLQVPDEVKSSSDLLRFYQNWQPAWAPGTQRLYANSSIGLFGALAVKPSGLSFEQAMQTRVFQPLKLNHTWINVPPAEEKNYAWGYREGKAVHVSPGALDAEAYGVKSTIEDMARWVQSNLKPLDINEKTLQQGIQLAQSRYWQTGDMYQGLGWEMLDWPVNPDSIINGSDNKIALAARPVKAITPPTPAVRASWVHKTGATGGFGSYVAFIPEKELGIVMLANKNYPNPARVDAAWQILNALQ
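AmpC (5.3 nM in the dispensed reagent) in 20 mM phosphate pH 7.0 with 0.01% (detergent screen) or 0.0001% Triton X-100 was preincubated with compounds for 15 min at room temperature. Nitrocefin was then added from an 800 uM solution, and hydrolysis was followed at 480 nm.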
TbPYK inhibitor = blocks Trypanosoma brucei pyruvate kinase; hit rate 0.12% among 410,000; Potency, µM (titrated, usually from 76.8 µM), inactives show top-dose activity, negative = inhibition, usual class: inhibitors; AID 624173; TbPYK enzyme, Kinase-Glo Plus ATP luminescence, 45 min; Q57TT1; note: % is set by controls: 0 for no effect and ±100 for the full control effect; nearly all actives have a fitted effect of over 50% in size
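Assay buffer: 50 mM TEA pH 7.2, 100 mM KCl, 10 mM MgCl2, 0.05% BSA, 0.01% Tween-20. Pyruvate kinase from T. brucei plus substrate met compound, then ADP (130 uM final). Luminescence was read post 45 min RT.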
SARS PLP yeast = SARS-CoV PLP inhibition in yeast. S. cerevisiae expressing SARS-CoV PLpro, growth rescue. Potency, µM (highest dose often 32.9 µM), for the others: at the top dose activity, positive = growth rescue, most hits filed as activators. AID 485353. hit rate 0.19% among 330,000; calls by dose curve; note: 0% is about no effect; nearly all actives have a fitted effect of over 55% in size
Sm TGR block = blocks Schistosoma mansoni thioredoxin glutathione reductase. hit rate 3% among 360,000. Potency, µM (titrated, usually from 114 µM), without a hit: at the top dose activity change, negative = inhibition, actives largely listed as inhibitors. purified TGR, DTNB reduction, TNB absorbance 405 nm; note: % is set by controls: 0 for no effect and ±100 for the full control effect; nearly all actives have a fitted effect of over 60% in size
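Kinetic colorimetric format: TGR-catalysed, NADPH-driven DTNB reduction monitored via TNB absorbance. Enzyme dispensed at 20 nM; compound exposure 15 min at room temperature before reaction start.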
AmpC no deterg = inhibitors of E. coli AmpC beta-lactamase without detergent. hit rate 0.52% among 330,000. Potency, µM (titrated, usually from 57.1 µM), without a hit: top-dose activity change, negative = inhibition, usual class: inhibitors. AmpC nitrocefin hydrolysis, absorbance 480 nm, 0.0001% Triton. P00811;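 note: plate controls were no compound for no effect and no enzyme for full effect; nearly all actives have a fitted effect of over 20% in size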
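20 mM phosphate pH 7.0 + 0.01% (detergent screen) or 0.0001% Triton X-100; 5.3 nM AmpC reagent; cpd preinc 15 min RT; nitrocefin (800 uM stock) to start; A480 q20 s × 4 min; Activity was normalised to no-enzyme and no-compound control wells.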
An asterisk follows results filed as active; ? = inconclusive; · = not tested or not shown; [ ] = another dose, or the depositor's remark. This is a sample that favours compounds with a hit; in the whole collection about 3.3% have one here. Unless noted, calls come from the whole dose curve; as a rule, active = well fitted curve in the direction sought with a large enough effect; inconclusive = small, poorly fitted or top-dose-only effect, or another doubt; inactive = no such curve, though single readings can be large; an effect the other way counts as inactive or inconclusive. Potency is the fitted concentration of half-maximal effect.

SMILES	RE007 growth inh	AmpC detergent	TbPYK inhibitor	SARS PLP yeast	Sm TGR block	AmpC no deterg
CC(C)c1cc(Nc2cccc(O)c2)cc(C(C)C)c1O	·	2.7%	·	-3.8%	8.91µM*	-40.9%
COc1ccc(CCNC(=O)CSc2ccc(-c3ccco3)nn2)cc1	15.2%	-8.8%	-11.5%	-0.5%	12.6µM*	-17.6%
O=C(O)CSc1cccc[n+]1[O-]	16.0%	2.3%	-1.9%	·	5.8%	·
O=C(COC(=O)/C=C/c1ccco1)NCc1ccco1	0.1%	1.0%	-1.3%	-2.9%	?	-23.1%
O=c1c2sc3ccccc3c2n(Cc2ccc(F)cc2Cl)c(=O)n1Cc1ccccc1	·	-3.8%	-11.0%	·	1.1%	·
CS(=O)(=O)N1N=C(c2ccco2)CC1c1ccccc1 (stereo not given)	-2.4%	-9.4%	-12.6%	1.0%	?	-17.1%
O=C(c1ccc(Cn2cc(Br)cn2)o1)n1cccn1	0.2%	2.0%	-0.4%	?	-25.4%	0.501µM*
CN(CCc1ccccn1)C1CCCN(S(=O)(=O)c2ccccc2)C1 (stereo not given)	1.7%	-2.6%	-4.7%	0.9%	1.1%	0.4%
NC[C@@H]1O[C@H](C23CC4CC(CC(C4)C2)C3)Cc2c1ccc(O)c2O	-4.5%[18.4 µM]	6.6%	2.9%	-2.7%	7.94µM*	-8.8%
O=C(NC1CCCCC1)c1ccc(Cn2cc(Br)cn2)o1	-24.2%	4.1%	-0.6%	-2.6%	44.7µM*	6.5%
CN(c1ccccc1)S(=O)(=O)c1ccc(NC(=O)c2nc(S(C)(=O)=O)ncc2Cl)cc1	11.6%	2.3%	30.3%	·	1.26µM*	-10.3%
CCc1cc(C(c2cccc(OC)c2)N2CCOCC2)c(NC(=O)c2ccccc2)s1 (stereo not given)	6.6%	-1.9%	-8.9%	-24.7%	?	-10.5%
COc1cc([N+](=O)[O-])c2ncsc2c1	-0.3%	-4.2%	8.4%	13.6%	1.4%	-8.6%
Oc1cccc(Nc2ccccc2)c1	2.8%	2.6%	-11.3%	0.5%	0.0%	-32.0%
N#C/C(=C\c1cccc(Cl)c1)C(=O)c1ccccc1	5.9%	0.3%	-6.8%	-2.7%	50.1µM*	-32.3%
O=C(CSc1nnc(-c2ccncc2)n1Cc1ccccc1)NC1CCCCC1	-11.4%	-14.3%	-7.5%	1.0%	7.1%	4.5%
COC(=O)c1ccc(C2c3c(oc4ccc(C)cc4c3=O)C(=O)N2Cc2ccc3c(c2)OCO3)cc1 (stereo not given)	·	2.0%	-5.5%	·	-6.4%	·
Nc1c(N(CCC2=CCCCC2)C(=O)CCCOc2ccccc2)c(=O)[nH]c(=O)n1Cc1ccccc1	2.6%	?	-1.8%	-3.6%	0.7%	14.1µM*
Cc1nc2cc(N3CCCCC3)c(NC(=O)c3cccnc3)cc2c(=O)n1Cc1ccccc1	-16.7%	?	0.8%	-1.5%	0.0%	68.5%
COc1ccc(OC)c(NC(=O)c2ccc3c(c2)c(C)c(C)n3Cc2ccc(F)cc2)c1	·	2.2%	8.7%[15.4 µM]	·	2.4%	·
COc1ccc(CNC(=O)Cc2ccc(NC(=O)N3CCCCc4ccccc43)cc2)cc1	·	2.5%	-2.9%	·	0.3%	·
CNC(=O)COC(=O)/C=C/c1ccco1	-23.3%	-2.8%	4.7%	-7.1%	25.1µM*	-4.0%
CSc1nnc(C)c(=O)n1COC(=O)c1cc(Cl)ccc1[N+](=O)[O-]	-8.1%	-3.2%	-5.1%	-1.2%	22.4µM*	-45.5%
Cc1cc2nc3c(nc2cc1C)C(O)=C3O	27.6%	2.0%	-11.4%	1.4%	14.1µM*	-19.2%
CCN1C(=O)[C@H]2[C@@H](c3ccc(-c4ccc(F)cc4)cc3)N[C@@](CC(C)C)(C(=O)OC)[C@H]2C1=O	-14.2%	-3.9%	2.4%	3.9%	-13.3%	93.7%
SMILES	RE007 growth inh	AmpC detergent	TbPYK inhibitor	SARS PLP yeast	Sm TGR block	AmpC no deterg
COc1ccccc1NC(=O)c1c(NCc2ccc(C)o2)sc2c1CCC(C)C2 (stereo not given)	·	17.0%	-29.8%	·	31.6µM*	·
CCOC(=O)c1[nH]c(=O)[nH]c1CSc1nc(C)cc(C)n1	-3.0%	0.8%	-10.7%	-1.8%	35.5µM*	-20.9%
Cc1nn(-c2nc3ccccc3[nH]2)c(N)c1-c1ccccc1	28.2µM*	-3.5%	0.9%	-106.2%	8.5%	-28.2%
O=C(c1ccc([N+](=O)[O-])o1)N(Cc1nnc(-c2ccccc2Cl)o1)C1CC1	-0.3%	3.2%	4.0%	-1.1%	50.1µM*	-7.1%
N#CCC(=O)Nc1ccc(C(=O)OCC(=O)Nc2cccc(C(F)(F)F)c2)cc1	4.8%	?	-6.0%	-2.3%	-9.2%	15.8µM*
CCOc1ccc(N2CC(C)Cn3c2nc2c3c(=O)n(CC(=O)O)c(=O)n2C)cc1 (stereo not given)	·	-5.6%	4.3%	·	2.0%	·
Cc1ccc(C(=O)NN2C(=O)C3C4C=CC(C4)[C@@H]3C2=O)cc1 (stereo not given in full)	4.7%	-7.0%	3.0%	-4.6%	-17.1%	-17.5%
COc1ccc(S(=O)(=O)NCCc2cn3ccsc3n2)cc1	·	3.0%	-2.3%	·	-10.2%	·
CC(=O)N1CC=C2C(C#N)=C(N)C(C#N)(C#N)C(CCc3ccccc3)C2C1 (stereo not given)	24.0%	-6.7%	-8.1%	8.4%	39.8µM*	-23.0%
O=C(N/N=C/c1ccc(N2CCOCC2)cc1)c1ccc(O)cc1	-15.4%	0.1%	2.4%	0.0%	44.7µM*	-33.7%
COc1cccc(CN2c3ccc(Br)cc3C(=O)CS2(=O)=O)c1	4.8%	4.3%	-3.1%	-1.1%	5.7%	?
Cc1cc(N2CCCC2)ccc1NC(=O)COc1ccccc1	16.2%	?	-11.8%	5.6%	17.8µM*	2.6%
Cc1ccc(-n2nnnc2-c2ccco2)cc1	1.0%	-9.2%	2.0%	14.7%	-7.1%	-8.1%
COc1ccc(CNC(=O)c2cc3c(=O)n(Cc4ccco4)ccc3nc2C)cc1	·	0.9%	-12.2%	·	?	·
CC(=O)Oc1cccc(N2C(=O)c3ccccc3C2=O)c1	2.7%	-5.6%	-2.7%	5.9%	-2.9%	-16.9%
CN(Cc1ccccc1)S(=O)(=O)c1cc(Br)cc2c1N(C(=O)C1CC1)CC2	·	7.0%	0.8%	·	-3.9%	·
COc1ccc(OC)c(CCNC(=O)CN2C(=O)COc3ccc(S(=O)(=O)N4CCC(C)CC4)cc32)c1	·	3.7%	-5.8%	·	4.4%	·
CCOC(=O)NCc1ccc2[nH]c(C)cc2c1	19.3%	?	-0.7%	-7.3%	?	-20.8%
CCOc1ccc(C(=O)c2cn(CC(=O)Nc3cc(OC)cc(OC)c3)c3ccc(F)cc3c2=O)cc1	·	-7.0%	-0.6%	·	0.6%	·
CCN(CC)CCCN1C(=O)C(O)=C(C(=O)c2ccc(C)o2)C1c1cccs1 (stereo not given)	·	4.7%	·	7.2%	44.7µM*	-25.6%
CNC(=O)C1CCC(Cn2c(=O)c3sccc3n(CC(=O)N3CCCC3)c2=O)CC1 (stereo not given)	·	-7.0%	-1.2%	·	-7.7%	·
